In PubChem BioAssay (NCATS):
Results filed as inconclusive are left out. Entries that show only a call come without a potency. Calls of active or inactive are those of the source. Unless noted, the call rests on the fitted dose curve; in most records, active means well fitted curve in the direction sought with a large enough effect; inconclusive means small, poorly fitted or top-dose-only effect, or another doubt; inactive means no such curve, though single readings can be large; an effect the other way counts as inactive or inconclusive.

Assays:
[1] = qHTS for differential inhibitors of proliferation of Plasmodium falciparum line W2 (AID 1883); settings: Potency: Plasmodium falciparum W2 proliferation inhibition;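 further: parasites grown with compound for 72 h before lysis and staining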; further: potency means the concentration at half of the fitted maximal effect
[2] = biological target: Ferritin light chain (Equus caballus) (UniProt P02791); experiment: qHTS Validation Assay for Identification of Novel General Anesthetics (AID 2323)
Outline: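 Apoferritin from horse spleen (10 uM) was mixed with 1-aminoanthracene at 50% saturation in PBS, then compounds were added. After 10 min at room temperature, fluorescence was read (ex 380 nm, em 535 nm) and normalized to free-probe and complex controls.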

[3] = biological target: ATP-dependent DNA helicase Q1 (Homo sapiens) (UniProt P46063); experiment: qHTS Validation Assay for Inhibitors of RecQ-Like Dna Helicase 1 (RECQ1) (AID 2353)
Outline: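 50 nM RECQ1T1 preincubated 15 min with compound in Tris pH 8.0 buffer with MgCl2, DTT, Tween-20 and 2.5 ug/ml poly(dI-dC); started with 200 nM TAMRA/BHQ-2 forked duplex and 2 mM ATP. Unwinding read as fluorescence (525/598 nm), two reads 2 h apart.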

[4] = biological target: RecQ-like DNA helicase BLM (Homo sapiens) (UniProt P54132); experiment: qHTS Validation Assay for Inhibitors of Bloom's syndrome helicase (BLM) (AID 2364); further: potency means the concentration at half of the fitted maximal effect
Outline: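 Forked 20-bp duplex substrate (200 nM, TAMRA/BHQ-2) plus 2 mM ATP added after 15 min compound preincubation with 50 nM enzyme, pH 8.0, poly(dI-dC) 2.5 ug/ml. Strand separation followed by fluorescence (525/598 nm) over 2 h, normalized to enzyme-free and DMSO controls.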

[5] = Cytometric Cell-Based qHTS for Inhibitors of the mTORC1 Signaling Pathway in MEF (Tsc2-/-, p53-/-) Cells (AID 2660);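 further: Tsc2 and p53 null MEFs carrying empty vector with compound for 24 h; percent of cells above a phospho-rpS6 to PI ratio cutoff in each well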
Outline: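 Immunofluorescence qHTS of rpS6 Ser235/236 phosphorylation: MEFs (Tsc2-/-, p53-/-) treated 24 h, 37 C, in DMEM + 10% FBS. Alexa-488 signal normalized to PI count, referenced to rapamycin (7.5 nM) and DMSO; PI cell number recorded for viability.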

[6] = High Content Imaging Cell-Based qHTS for Inhibitors of the mTORC1 Signaling Pathway in MEF (Tsc2-/-, p53-/-) Cells (AID 2666); settings: at 38.3 µM (top of the series);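 further: percent of cells scored positive for phospho-rpS6 Ser235/236 immunostaining by imaging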
Outline: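 Cells were plated, dosed with compound after 24 hrs, and incubated another 24 hrs at 37 degree Celsius. Fixed cells were immunostained for phospho-rpS6 Ser235/236 and counterstained, and the normalized signal was scored as % active cells against rapamycin and DMSO controls.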

[7] = High Content Imaging Cell-Based qHTS for Inhibitors of the mTORC1 Signaling Pathway in MEF Cells (AID 2667);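 further: Tsc2-/- p53-/- MEFs stably re-expressing wild-type Tsc2 exposed 24 h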
Outline: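 Immunofluorescence for rpS6 phosphorylation in MEFs of Tsc2-/-, p53-/- background rescued with WT Tsc2. Compound exposure lasted 24 hrs. Inhibition was scored against rapamycin-treated control wells.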

[8] = qHTS for differential inhibitors of proliferation of Plasmodium falciparum line HB3 (AID 1886); settings: Potency: Plasmodium falciparum HB3 proliferation inhibition;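 further: parasites grown with compound for 72 h before SYBR Green readout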; further: potency means the concentration at half of the fitted maximal effect
[9] = qHTS Assay for Modulators of Human Peripheral Myelin Protein 22 (PMP22) Expression/Activity (AID 1967; active means well fitted curve in the direction sought with a large enough effect in the signal ratio; the % refers to the signal ratio)
Outline: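 Quantitative HTS in a mouse Schwann cell line expressing dual click beetle luciferases: Pmp22 promoter (green) and control EF-alpha promoter (red). After 24h treatment, corrected green/red signal ratio gave %Activity relative to untreated cells.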

[10] = qHTS Assay for Identification of Small Molecule Inducers of Hypoxia Response (AID 2120; active means well fitted curve in the direction sought with a large enough effect in the signal ratio, with a control signal flat, not every such curve was filed as active; the % refers to the signal ratio)
Outline: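 HRE-beta-lactamase reporter in CellSensor HRE-bla ME-180 cells, 2500 cells/well in Opti-MEM with 0.5% dialyzed FBS; compounds tested as titration series, 17 h at 37 degrees C. CCF4 substrate 2.5 h at room temperature; AC50 from 460/530 nm ratio.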

Sequence of RecQ-like DNA helicase BLM (Homo sapiens) (P54132 whole entry, looked up): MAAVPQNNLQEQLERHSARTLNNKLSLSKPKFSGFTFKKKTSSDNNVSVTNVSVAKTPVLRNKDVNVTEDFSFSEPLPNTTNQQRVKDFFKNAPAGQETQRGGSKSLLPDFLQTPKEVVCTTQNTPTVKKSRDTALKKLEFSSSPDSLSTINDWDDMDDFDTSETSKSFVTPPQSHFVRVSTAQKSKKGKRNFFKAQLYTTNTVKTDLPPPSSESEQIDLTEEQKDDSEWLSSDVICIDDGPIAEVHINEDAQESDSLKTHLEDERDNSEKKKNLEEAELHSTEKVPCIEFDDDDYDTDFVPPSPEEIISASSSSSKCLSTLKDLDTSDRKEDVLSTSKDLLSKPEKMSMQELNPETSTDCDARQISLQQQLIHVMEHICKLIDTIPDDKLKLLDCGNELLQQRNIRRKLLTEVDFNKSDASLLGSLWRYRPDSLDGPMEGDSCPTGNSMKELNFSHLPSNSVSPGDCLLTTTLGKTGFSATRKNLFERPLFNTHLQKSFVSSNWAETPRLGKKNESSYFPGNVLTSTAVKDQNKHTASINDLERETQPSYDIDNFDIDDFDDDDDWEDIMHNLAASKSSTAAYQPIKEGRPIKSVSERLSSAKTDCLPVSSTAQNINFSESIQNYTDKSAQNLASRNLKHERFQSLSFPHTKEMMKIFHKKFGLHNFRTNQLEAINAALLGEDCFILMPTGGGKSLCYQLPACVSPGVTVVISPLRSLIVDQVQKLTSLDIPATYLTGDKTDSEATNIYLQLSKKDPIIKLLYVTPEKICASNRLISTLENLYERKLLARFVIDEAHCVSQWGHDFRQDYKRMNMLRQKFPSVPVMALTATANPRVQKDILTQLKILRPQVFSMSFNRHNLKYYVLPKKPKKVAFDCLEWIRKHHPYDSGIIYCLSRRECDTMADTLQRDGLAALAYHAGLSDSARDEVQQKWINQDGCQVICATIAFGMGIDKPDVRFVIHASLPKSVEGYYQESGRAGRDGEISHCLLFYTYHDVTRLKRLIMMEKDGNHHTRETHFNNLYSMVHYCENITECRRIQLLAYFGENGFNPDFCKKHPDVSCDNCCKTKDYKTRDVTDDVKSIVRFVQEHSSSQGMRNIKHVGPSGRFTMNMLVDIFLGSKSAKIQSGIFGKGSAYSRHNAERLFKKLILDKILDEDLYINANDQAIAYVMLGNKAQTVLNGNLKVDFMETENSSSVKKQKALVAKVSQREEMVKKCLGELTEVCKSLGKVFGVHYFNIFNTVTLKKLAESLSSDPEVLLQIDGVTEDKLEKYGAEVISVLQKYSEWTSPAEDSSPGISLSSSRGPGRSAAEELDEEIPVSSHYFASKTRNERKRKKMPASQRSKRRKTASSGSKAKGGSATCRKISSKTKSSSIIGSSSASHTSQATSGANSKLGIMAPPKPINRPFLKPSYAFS
Sequence of ATP-dependent DNA helicase Q1 (Homo sapiens) (P46063 whole entry, looked up): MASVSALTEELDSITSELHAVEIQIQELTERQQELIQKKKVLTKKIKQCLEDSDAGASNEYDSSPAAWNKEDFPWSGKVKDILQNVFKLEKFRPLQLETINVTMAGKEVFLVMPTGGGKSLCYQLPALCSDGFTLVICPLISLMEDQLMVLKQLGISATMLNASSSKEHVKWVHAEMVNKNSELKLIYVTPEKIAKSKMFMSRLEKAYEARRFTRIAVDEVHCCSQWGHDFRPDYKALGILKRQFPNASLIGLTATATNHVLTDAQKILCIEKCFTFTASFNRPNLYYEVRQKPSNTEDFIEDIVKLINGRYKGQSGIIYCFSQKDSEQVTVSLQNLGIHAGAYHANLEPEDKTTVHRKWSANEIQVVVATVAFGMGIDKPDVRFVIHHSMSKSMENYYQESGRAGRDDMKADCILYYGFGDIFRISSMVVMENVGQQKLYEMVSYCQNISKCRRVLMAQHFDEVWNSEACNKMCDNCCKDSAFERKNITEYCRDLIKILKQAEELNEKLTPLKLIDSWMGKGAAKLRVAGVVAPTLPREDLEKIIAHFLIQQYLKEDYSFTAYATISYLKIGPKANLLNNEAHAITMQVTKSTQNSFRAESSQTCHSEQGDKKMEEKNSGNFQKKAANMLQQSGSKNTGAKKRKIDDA
Sequence of Ferritin light chain (Equus caballus) (P02791 2-175 limits assumed): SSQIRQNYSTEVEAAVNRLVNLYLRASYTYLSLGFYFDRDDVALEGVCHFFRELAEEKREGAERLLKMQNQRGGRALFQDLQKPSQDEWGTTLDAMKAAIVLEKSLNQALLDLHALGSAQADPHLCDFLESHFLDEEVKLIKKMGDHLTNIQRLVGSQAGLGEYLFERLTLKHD

Row | SMILES | Potency [1] | outcome [2] | outcome [3] | Potency [4] | outcome [5] | outcome [6] | outcome [7] | Potency [8] | outcome [9] | outcome [10]
1 | CCn1cc(C(=O)O)c(=O)c2cc(F)c(N3CCNC(C)C3)c(F)c21 (stereo not given) | 10 µM (active) | inactive | inactive | inactive | inactive | inactive | inactive | – | – | –
2 | C1COC(NC(C2CC2)C2CC2)=N1 | 14.1 µM (active) | inactive | inactive | inactive | inactive | inactive | inactive | 10 µM (active) | – | –
3 | CC(=O)Oc1ccccc1C(=O)O | inactive | inactive | inactive | – | inactive | inactive | inactive | inactive | inactive | –
4 | CN1CCN(CCCN2c3ccccc3Sc3ccc(C(F)(F)F)cc32)CC1 | 4.47 µM (active) | inactive | inactive | inactive | – | – | inactive | 7.94 µM (active) | – | –
5 | Nc1ccc(S(=O)(=O)Nc2ccnn2-c2ccccc2)cc1 | inactive | – | inactive | inactive | inactive | inactive | inactive | inactive | inactive | –
6 | NCCc1ccc(O)c(O)c1 | 10 µM (active) | inactive | inactive | – | inactive | inactive | – | – | – | –
7 | CNC[C@H](O)c1cccc(O)c1 | inactive | inactive | inactive | – | inactive | inactive | inactive | inactive | – | –
8 | CC(C)C[C@H](NC(=O)[C@@H](O)[C@H](N)Cc1ccccc1)C(=O)O | 1 µM (active) | inactive | inactive | inactive | inactive | inactive | inactive | 3.55 µM (active) | – | –
9 | CCC(C)N(C)C(=O)c1cc2ccccc2c(-c2ccccc2Cl)n1 (stereo not given) | 7.94 µM (active) | – | inactive | – | inactive | inactive | inactive | 12.6 µM (active) | – | –
10 | Cc1ccccc1C(OCCN(C)C)c1ccccc1 (stereo not given) | 0.708 µM (active) | inactive | inactive | – | inactive | inactive | inactive | – | – | –
11 | Oc1ccc(C2CNCCc3c2cc(O)c(O)c3Cl)cc1 (stereo not given) | 10 µM (active) | – | – | 35.5 µM (active) | inactive | inactive | inactive | 11.2 µM (active) | – | –
12 | Cc1cnc(NC(=O)C2=C(O)c3ccccc3S(=O)(=O)N2C)s1 | 8.91 µM (active) | inactive | inactive | inactive | inactive | inactive | inactive | inactive | – | –
13 | CCN(CC)CCCC(C)Nc1ccnc2cc(Cl)ccc12 (stereo not given) | 2.24 µM (active) | inactive | inactive | inactive | inactive | inactive | inactive | 0.282 µM (active) | inactive | –
14 | N=c1nc(N2CCCCC2)cc(N)n1O | inactive | inactive | inactive | inactive | inactive | inactive | inactive | inactive | inactive | –
15 | OC(CN1CCC(Cc2ccc(F)cc2)CC1)c1ccc(Cl)cc1 (stereo not given) | 0.282 µM (active) | – | inactive | – | inactive | inactive | inactive | 1.41 µM (active) | – | –
16 | NCCCC(N)(C(=O)O)C(F)F (stereo not given) | inactive | inactive | inactive | – | inactive | inactive | inactive | inactive | – | –
17 | O=NN(CCCl)C(=O)NCCCl | inactive | inactive | inactive | – | inactive | inactive | inactive | inactive | – | –
18 | NC(=O)c1cnccn1 | inactive | inactive | inactive | inactive | inactive | inactive | inactive | inactive | – | –
19 | O=C1CCC(N2C(=O)c3ccccc3C2=O)C(=O)N1 (stereo not given) | inactive | inactive | inactive | – | inactive | inactive | inactive | inactive | inactive | –
20 | O=c1[nH]cnc2[nH]ncc12 | inactive | inactive | inactive | – | inactive | inactive | inactive | inactive | – | –
21 | Cc1[nH]c(=O)c(C#N)cc1-c1ccncc1 | inactive | inactive | inactive | – | inactive | inactive | inactive | inactive | – | –
22 | CCOC(=O)N1CCC(=C2c3ccc(Cl)cc3CCc3cccnc32)CC1 | 5.01 µM (active) | inactive | inactive | – | inactive | – | – | 10 µM (active) | – | –
23 | Cc1cn[nH]c1 | inactive | inactive | inactive | inactive | inactive | inactive | inactive | inactive | – | –
24 | CCOC(=O)C1=C[C@]2(CC)CCCN3CCc4c(n1c1ccccc41)[C@@H]32 | 14.1 µM (active) | inactive | inactive | – | inactive | inactive | inactive | 12.6 µM (active) | – | –
25 | CCCCNc1cc(C(=O)O)cc(S(N)(=O)=O)c1Oc1ccccc1 | inactive | inactive | inactive | – | inactive | inactive | inactive | inactive | inactive | –
26 | Cn1cnc([N+](=O)[O-])c1Sc1ncnc2nc[nH]c12 | 12.6 µM (active) | – | – | – | – | – | – | – | – | –
27 | Cc1ccc(N(CC2=NCCN2)c2cccc(O)c2)cc1 | 11.2 µM (active) | – | – | – | – | – | – | – | – | –
28 | N[C@@H]1CONC1=O | – | – | – | – | – | – | – | – | inactive | –
29 | NS(=O)(=O)c1cc2c(cc1Cl)NC=NS2(=O)=O | – | – | – | – | – | – | – | – | inactive | inactive
30 | CCCC(CCC)C(=O)O | – | – | – | – | – | – | – | – | – | inactive
